Measurements: ChEMBL document CHEMBL3988442, “University of Dundee, Small-Polar-MMV Screening Library” (2021)
About 13,000 (27%) of roughly 48,000 compounds showed an effect of 50% or more. Some of the results follow.

System: Wolbachia pipientis
Test: Anti-Wolbachia Cell-Based Screen
Format: functional
Set-up: scale not given: in the data most compounds retested in dose-response had high values
Conditions: 5 µM

SMILES | Percent Effect [%]
COC(=O)C(C)(C)NC(=O)C1CC(=O)N(C)C1 (centres undefined) | -1.781
Cn1cc(C(=O)NCC2CCN(C(=O)NC3CC3)CC2)cn1 | 82.18
OC1(CN2CCCCC2)CCN(c2ccc(C(F)(F)F)cn2)C1 (centres undefined) | 107.5
COCCN1CCC(CNC(=O)c2cc(C)cc(C)c2)C1 (centres undefined) | 11.6
Cc1ccccc1N1CCN(C(=O)c2cnn(C(C)C)c2)C(C)C1 (centres undefined) | 2.986
CCc1csc(C2CCCN(C(=O)c3ccc(OC)nn3)C2)n1 (centres undefined) | 3.799
Cc1ccc(C)c(OCCN2CCC(N3CCNC3=O)CC2)c1 | -4.141
CCCOCC(=O)N1CCCN(Cc2csc(CC)n2)CC1 | 2.804
CCCc1nc(CNC(=O)Cc2csc(C)n2)cs1 | -2.31
CCn1ccnc1SCCn1cnc2ccsc2c1=O | -20.68
Cc1cc(Cc2ccc(F)cc2)cc(C2CCCNC2)n1 (centres undefined) | 73.78
O=C(c1ccc(CN2CC(n3cccn3)C2)cc1)N1CCCC1 | 6.953
CCc1noc(C(C)N2CCOCC2)n1 (centres undefined) | 1.305
NC(=O)CCCNC(=O)c1cc(Br)c2c(c1)OCCO2 | -9.821
Cn1cc(-c2nc(C(=O)N3CCCC3Cn3cccn3)cs2)cn1 (centres undefined) | 119.5
CCC(O)CN(C)Cc1nnc2ccccn12 (centres undefined) | -1.119
Cc1nnc(NCC2(c3ccc(Cl)cc3Cl)CCOCC2)c(C#N)c1C | 25.06
CCN1CCN(C(=O)c2cccc(CN3CCOCC3)c2)CC1 | 97.52
CNc1cc2c(nn1)CCN(C(=O)c1ccc(-n3nccc3C)cc1)C2 | -6.131
Cc1ccc(NC2CCN(C(=O)c3cc(C(N)=O)cs3)CC2)nn1 | 7.568
O=C(c1ccco1)N1CC(S(=O)(=O)c2ccc(Cl)cc2)C1 | 72.73
CC(c1nc(C2CC2)no1)N1CCN(Cc2cccnc2)CC1 (centres undefined) | 9.745
COC(=O)c1sccc1S(=O)(=O)NCCC(O)c1ccco1 (centres undefined) | -8.026
CC1CN(C(=O)CN(Cc2ccccc2Cl)C2CCCC2)CCO1 (centres undefined) | 167.1
CCC(=O)NC(CC)c1ccccc1C (centres undefined) | 115.1
CCc1ccc(C(=O)NC(C)c2ccc(S(C)(=O)=O)c(F)c2)o1 (centres undefined) | 2.681
CCc1ccc(CN2CCC3(CCCN(C(=O)N(C)C)C3)C2)o1 (centres undefined) | 2.362
CC(C)(C)c1nnc(CN2CCCC(c3cc(C(N)=O)[nH]n3)C2)o1 (centres undefined) | 1.877
CCc1cc(N2CCS(=O)(=O)CC2)n2nc(C)c(C)c2n1 | 1.934
